# From PubChem BioAssay
# KB-V1 cytotox: kills drug-selected multidrug resistant KB-V1 cells; KB-V1 MDR cells viability, CellTiter-Glo, 72 h; Potency, µM (doses to about 46.1 µM), usual class: cytotoxic; 400,000 compounds, 3.4% hits; AID 1347076; also: % is scaled to controls: 0 for no effect and ±100 for the full control effect; nearly all actives have a fitted effect of over 60% in size
#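 KB-V1, DMEM (no phenol red) + 10% FBS; cpd pin-transferred, titration series; 72 h, 37 degrees C; CellTiter-Glo, luminescence. Data normalized, curve-fit.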
# KB-3-1 tox: KB-3-1 parental cell cytotoxicity; KB-3-1 viability, CellTiter-Glo ATP luminescence, 72 h; Potency, µM (doses to about 46.1 µM), hits mostly cytotoxic; 400,000 compounds, 1.4% hits; also: % is scaled to controls: 0 for no effect and ±100 for the full control effect; nearly all actives have a fitted effect of over 60% in size
#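 72 h, 37 °C compound treatment of KB-3-1 parental cells; CellTiter-Glo added, 10 min, luminescence read. Data corrected against DMSO-only plates and normalized before curve fitting.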
# SW480 rerep: inducers of DNA re-replication in SW480 colon cancer cells. SW480 DNA re-replication, Hoechst DNA content imaging, 48 h. Potency, µM (top dose mostly 46.1 µM), for the others: top-dose re-replication activation, usual class: activators. 340,000 compounds, 1.8% hits; also: % of control where 0% means no effect; nearly all actives have a fitted effect of over 55% in size
#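 First, 250 cells per well were seeded. Next, compound or vehicle (23 nL) was pinned in, plates sat 48 hr at 37 C. Finally Hoechst was added for 40 min before fluorescence scanning.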
# TSG101-PTAP inh: blocks PTAP/TSG101 interaction to inhibit HIV-1 budding; Potency, µM (top dose mostly 115 µM), inactives show at the top dose activity change, negative = inhibition, actives largely listed as inhibitors; Fluorescence polarization, FITC-PTAP peptide / Tsg101 binding; 340,000 tested, under 10 active; active = well fitted inhibition curve with a large enough effect in the main read-out, with a control signal flat, not every such curve was filed as active; inconclusive = small, poorly fitted or top-dose-only effect, or effect the other way, or a change in a side signal; inactive = no such curve, though single readings can be large or run the other way; also: % of control where 0% means no effect
# Target sequence (Q99816 whole entry, looked up): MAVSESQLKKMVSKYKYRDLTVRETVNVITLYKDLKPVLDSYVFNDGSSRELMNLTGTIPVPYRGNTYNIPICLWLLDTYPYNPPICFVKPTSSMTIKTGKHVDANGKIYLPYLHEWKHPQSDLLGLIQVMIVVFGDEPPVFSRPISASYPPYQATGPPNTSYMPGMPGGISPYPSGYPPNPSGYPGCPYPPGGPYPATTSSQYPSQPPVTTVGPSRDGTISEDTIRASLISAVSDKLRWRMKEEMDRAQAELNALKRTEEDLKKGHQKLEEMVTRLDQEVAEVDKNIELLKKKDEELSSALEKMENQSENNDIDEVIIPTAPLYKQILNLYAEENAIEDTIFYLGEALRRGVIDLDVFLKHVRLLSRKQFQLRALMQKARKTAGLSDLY
#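 Tsg101 binding domain (10 uM final) was mixed with compound and a FITC-labeled PTAP peptide (50 nM final) in HEPES pH 7.5 buffer with NaCl, Tween 20, EDTA and TCEP; fluorescence polarization was read after 20 min at r.t.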
# MCF10A rerep: DNA re-replication induction in MCF 10a cells | MCF 10A DNA re-replication, Hoechst nuclear intensity, 48 h | Potency, µM (titrated, usually from 46.1 µM), for the others: at the highest dose activity, positive = re-replication, hits mostly activators | 350,000 compounds, 2.9% hits; also: % of control where 0% means no effect; nearly all actives have a fitted effect of over 50% in size
# RGS4 inhibitor: blocks human RGS4-accelerated GTP hydrolysis; Transcreener GDP fluorescence polarization, RGS4-accelerated GTP hydrolysis; Potency, µM (series often up to 114 µM), inactives show top-dose activity change, negative = inhibition, hits mostly inhibitors; 390,000 compounds, 0.039% hits; AID 504845; also: % is scaled to controls: 0 for no effect and ±100 for the full control effect; nearly all actives have a fitted effect of over 75% in size
# Target sequence (P49798 whole entry, looked up): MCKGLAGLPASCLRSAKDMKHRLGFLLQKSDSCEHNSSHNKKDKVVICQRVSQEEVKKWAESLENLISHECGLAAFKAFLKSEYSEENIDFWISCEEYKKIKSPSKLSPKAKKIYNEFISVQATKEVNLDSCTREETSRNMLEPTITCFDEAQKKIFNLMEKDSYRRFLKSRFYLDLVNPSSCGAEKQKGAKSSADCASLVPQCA
#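 MLSMR compounds (23 nl, pin-transferred) preincubated 10 min at room temperature with a 500nM (2x) first reagent, then RGS4 at 900nM (2x) plus Transcreener GDP mix added; fluorescence polarization (620/688 nm) read before and after 90 min at 30 °C.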
# An asterisk follows results filed as active; i = inactive; ? = inconclusive; . = no result shown; [ ] = another dose, or the depositor's remark. This is a sample that favours compounds with a hit; in the whole collection about 6.6% have one here. Unless noted, calls follow the shape of the dose curve; as a rule, active = well fitted curve in the direction sought with a large enough effect; inconclusive = small, poorly fitted or top-dose-only effect, or another doubt; inactive = no such curve, though single readings can be large; an effect the other way counts as inactive or inconclusive. Potency is read from the fitted curve at half-maximal effect.
SMILES,KB-V1 cytotox,KB-3-1 tox,SW480 rerep,TSG101-PTAP inh,MCF10A rerep,RGS4 inhibitor
CCCc1cc(=O)[nH]c(SCc2cc(=O)oc3cc(C)c(C(C)C)cc23)n1,21µM*,i,0%,-17%,?,4%
O=C(Nc1nccs1)c1c(O)c2c([nH]c1=O)CCCC2,i,i,-3%,1%,0%,2%
Cc1cccc(-c2cc(C(=O)Nc3sc(C)c(C)c3C(N)=O)c3ccccc3n2)c1,?,i,-49%,-5%,0%,3%
O=C(C[n+]1c(Cl)cc(Cl)c2ccccc21)c1ccccc1,i,i,.,.,.,.
O=C(Nc1cccc([N+](=O)[O-])c1)c1ccncc1,i,i,-3%,4%,-1%,-1%
CCOC(=O)CN1CCc2c(C)nc3c(-c4ccc(OC)c(OC)c4)cnn3c21,8.2µM*,i,?,0%,?,-26%
CC(C)NC(=O)CSc1nnc(-c2ccc(C(C)(C)C)cc2)n1C,26µM*,i,-21%,-3%,?,18%
CNc1c2cccc(C)c2nc2c(C(=O)NCCN(C)C)cccc12,?,0.29µM*,?,?,-11%,-47%
COc1ccc(/C=N/Nc2nc(-c3ccc(Cl)cc3)cc(C(F)(F)F)n2)cc1OC,7.3µM*,i,-4%,1%,26%,-14%
COC(=O)C1NN=C(C(=O)c2ccc(Cl)cc2)C1c1ccc(OC)cc1 (configuration not stated),?,i,-1%,0%,-25%,-8%
Cc1ccccc1-n1nc(CO)c(C(=O)NCc2cccnc2)n1,.,.,.,.,.,-10%
CCN(CC)c1ccc(C(=O)N/N=C(\C)c2ccc(O)cc2)cc1,i,13µM*,-4%,-3%,8.2µM*,-1%
COc1cc(NC(=O)CSc2nnc3n2C(C)(C)Cc2ccccc2-3)cc(OC)c1,i,i,6%,-6%,14%,8%
Cc1ccc(N=N/C(=C\O)C(=O)c2ccncc2)cc1,i,i,10%,-6%,?,-9%
COc1ccccc1C(=O)Nc1nnc(SCC(=O)NCc2ccco2)s1,i,i,21µM*,-8%,0%,-21%
Cc1ccc(Cl)cc1NC(=O)CCCN1C(=O)CCn2nc(-c3cn(C)c4ccccc34)cc21,i,i,.,.,.,-7%
CCC[n+]1c2ccccc2cc2ccccc21,21µM*,?,12µM*,-9%,13µM*,?
O=C(Nc1cccc(-c2nnc(-c3ccccc3)o2)c1)c1ccco1,2.9µM*,i,-7%,-1%,14%,-14%
COc1ccc(NC(=O)c2sc3nc(-c4cccnc4)ccc3c2N)cc1,i,i,15µM*,?,?,-33%
O=C(COC(=O)C12CC3CC(CC(Cl)(C3)C1)C2)NCc1ccco1,.,.,.,.,.,-10%
O=C(NCCN1CCOCC1)c1c(O)nc2ccccn2c1=O,i,i,5%,3%,-1%,-38%
COc1cc(C2C(C#N)=C(N)Oc3cc(N)ccc32)cc(OC)c1OC (configuration not stated),?,?,1.2µM*,-2%,1.2µM*,-4%
CCOC(=O)C1CCC(CN(Cc2ccc(Cl)cc2)S(=O)(=O)c2cc(Cl)cc(Cl)c2)CC1 (configuration not stated),i,?,.,.,.,-12%
COc1ccccc1NS(=O)(=O)c1cc(NC(=O)c2ccc(Cl)nc2)ccc1Cl,8.2µM*,?,1%,1%,18µM*,-10%
CC(C)Oc1cccc(C(=O)Nc2ccc3oc(-c4ccccc4)nc3c2)c1,?,?,.,.,.,-2%
SMILES,KB-V1 cytotox,KB-3-1 tox,SW480 rerep,TSG101-PTAP inh,MCF10A rerep,RGS4 inhibitor
CCn1c(SCC(=O)OCc2ccccc2)nnc1-c1ccco1,i,i,-13%,0%,-1%,14%
CCOC(CNC(=O)Cn1nc(C)c2ccccc21)OCC,i,?,-38%,-4%,0.73µM*,-8%
CC(/C=C/c1ccc(N(C)C)cc1)=N/N=C1/NC(=O)CC(C(=O)Nc2ccc(Cl)cc2)S1 (configuration not stated),i,i,21µM*,?,6.5µM*,1%
COc1cc2c(cc1OC)C(c1ccc(Cl)cc1)N(c1ccc(C)c(F)c1)C(=O)C2 (configuration not stated),?,?,.,.,.,-5%
CO/N=C1\CN(c2nc3c(cc2F)c(=O)c(C(=O)O)cn3C2CC2)CC1CN (configuration not stated),.,.,-5%,.,14%,.
COc1ccc(-n2nnnc2S(=O)(=O)Cc2ccc(C(=O)O)cc2)cc1,i,i,7.3µM*,-7%,16µM*,-32%
CCOC(=O)[C@@H]1[C@H]2COc3ccccc3[C@H]2N2C(=O)N(c3ccc(Br)cc3)C(=O)[C@]12C,i,i,-9%,-3%,0%,10%
CN(C)CCNc1ccc(-c2nn(C)c(=O)c3ccccc23)cc1[N+](=O)[O-],23µM*,?,-4%,-6%,-1%,2%
N#Cc1ccc(-c2cccs2)nc1SCc1ccc(Cl)cc1Cl,i,i,.,.,.,4%
Cc1ccc(NC(=O)NCCOCCn2c(=O)oc3ccccc32)c(C)c1,i,i,.,.,.,18%
COc1ccc(CN(C(=S)Nc2ccccc2)C2CC(=O)N(c3ccc(Cl)cc3)C2=O)cc1 (configuration not stated),i,?,0%,-2%,?,-35%
Cc1cccc2sc(NNC(=O)c3cc(-c4cccs4)nc4ccccc34)nc12,?,?,?,3%,18µM*,-2%
Cc1ccc2c(C)ccnc2c1,i,i,.,.,.,.
CCn1c(SCC(=O)N(C)C)nc2cc(S(=O)(=O)N3CCCCC3)ccc21,21µM*,i,-3%,-5%,-3%,-14%
O=C(NNc1nc2cc3c(cc2s1)OCO3)c1ccc(F)cc1,?,i,-4%,-3%,4%,8%
CCOCc1cc(CN2CCN(c3ccccc3OC)CC2)c(O)c2ncccc12,.,.,.,.,.,-11%
